Out of some 39,000 compounds screened, about 3,300 (8.5%) were called active. For the sample, actives were picked, then their nearest neighbours and some compounds at random.
What follows are compounds tested on HepG2 (assay: cytotoxicity call (relative viability < 0.9)). Settings: 10 µM.

SMILES	cytotoxicity call
C[C@@H]1CN([C@@H](C)CO)C(=O)c2cc(NC(=O)Nc3ccc(F)cc3)ccc2O[C@@H]1CN(C)CC1CCCCC1	inactive
COc1ccc(NC(=O)Nc2ccc3c(c2)CC(=O)N([C@@H](C)CO)C[C@@H](C)[C@H](CN(C)Cc2ccc(Oc4ccccc4)cc2)O3)cc1	active
C[C@H]1CN([C@@H](C)CO)C(=O)c2cc(NC(=O)Nc3ccc4c(c3)OCO4)ccc2O[C@H]1CN(C)Cc1ccc(C(F)(F)F)cc1	inactive
C[C@@H]1CCCCO[C@@H](CN(C)CC2CCCCC2)[C@@H](C)CN([C@@H](C)CO)C(=O)c2cc(NC(=O)CCC(F)(F)F)ccc2O1	inactive
COCC(=O)Nc1ccc2c(c1)C(=O)N(C)C[C@H](OC)[C@H](C)CN(Cc1ccccc1OC)[C@H](C)CO2	inactive
O=C(CCCCCCC(=O)Nc1ccccc1O)N/N=C/[C@H](O)[C@@H](O)[C@H](O[C@@H]1O[C@H](CO)[C@H](O)[C@H](O)[C@H]1O)[C@H](O)CO	inactive
C[C@@H]1CN([C@H](C)CO)C(=O)Cc2cc(NC(=O)CCCCCC(=O)Nc3ccccc3N)ccc2O[C@@H]1CN(C)Cc1ccc(C(F)(F)F)cc1	active
C[C@H](CO)N1C[C@H](C)[C@H](CN(C)Cc2ccc(Cl)c(Cl)c2)Oc2ccc(NC(=O)Nc3ccccc3)cc2C1=O	inactive
C[C@@H]1CN([C@@H](C)CO)C(=O)c2cccc(NC(=O)CCCCCC(=O)Nc3ccccc3N)c2O[C@@H]1CN(C)Cc1ccccc1	inactive
C[C@@H]1CN([C@H](C)CO)C(=O)c2cc(NC(=O)NC3CCCCC3)ccc2O[C@@H](C)CCCCO[C@@H]1CN(C)C(=O)Nc1ccc(F)cc1	inactive
CC(C)NC(=O)Nc1ccc2c(c1)CC(=O)N([C@H](C)CO)C[C@H](C)[C@H](CN(C)S(=O)(=O)c1cccs1)O2	inactive
Cc1ccc(S(=O)(=O)N(C)C[C@H]2OCCCC[C@@H](C)Oc3ccc(NS(=O)(=O)c4ccc(Cl)cc4)cc3C(=O)N([C@H](C)CO)C[C@H]2C)cc1	inactive
CCSC(=S)N[C@H]1CCS(=O)(=O)C1	inactive
C[C@@H]1CN([C@H](C)CO)S(=O)(=O)c2ccc(C#Cc3ccc(F)cc3)cc2O[C@H]1CN(C)S(=O)(=O)c1ccc(F)cc1	inactive
C[C@@H]1CN([C@H](C)CO)C(=O)Cc2cc(NC(=O)Nc3ccc4c(c3)OCO4)ccc2O[C@H]1CN(C)Cc1ccc(-c2ccccc2)cc1	inactive
C[C@H](CO)N1C[C@H](C)[C@H](CN(C)C(=O)C2CCOCC2)Oc2ncc(C#Cc3cccc(F)c3)cc2C1=O	inactive
COc1ccc(CN(C)C[C@H]2OCCCC[C@H](C)Oc3ccc(NS(=O)(=O)c4ccc(OC)cc4)cc3C(=O)N([C@H](C)CO)C[C@H]2C)cc1	inactive
C[C@@H]1CCCCO[C@H](CN(C)Cc2ccc3c(c2)OCO3)[C@@H](C)CN([C@@H](C)CO)C(=O)c2cc(NC(=O)Nc3ccccc3)ccc2O1	inactive
C[C@@H]1CN([C@H](C)CO)C(=O)Cc2cc(NC(=O)Nc3ccc(C(F)(F)F)cc3)ccc2O[C@H]1CN(C)Cc1ccc(C(=O)Nc2ccccc2N)cc1	inactive
C[C@@H]1CCCCO[C@@H](CN(C)C(=O)Nc2ccc3c(c2)OCO3)[C@@H](C)CN([C@H](C)CO)C(=O)c2cc(NC(=O)Nc3cccc4ccccc34)ccc2O1	inactive
C#CCN([C@H](/C=C/C1CC1)[C@@H](O)Cc1ccccc1)[C@@H](Cc1ccc(-n2cc(COc3ccccc3/C=C(C)/C=C/C(=O)NO)nn2)cc1)C(=O)OC	inactive
Nc1ncnc2c1ncn2[C@H]1O[C@H](COP(=O)(O)O)[C@@H](O)[C@H]1O	inactive
C=CC(C1=CC(=O)C(OC)=CC1=O)c1ccccc1 (stereo not drawn)	active
CC(C)(C)c1cc(C(=O)NN)no1	inactive
NCCCN	inactive
COCC(=O)N1C[C@H](C)[C@H](OC)CN(C)C(=O)c2cc(NC(=O)c3ccc(OC)cc3)ccc2OC[C@@H]1C	inactive

SMILES	cytotoxicity call
Cc1noc(C)c1S(=O)(=O)Nc1ccc2c(c1)C(=O)N([C@H](C)CO)C[C@H](C)[C@@H](CN(C)Cc1ccc(C(F)(F)F)cc1)OCCCC[C@H](C)O2	inactive
COc1ccc(S(=O)(=O)N(C)C[C@@H]2OCCCC[C@H](C)Oc3ccc(NC(=O)Nc4ccc(C(F)(F)F)cc4)cc3C(=O)N([C@H](C)CO)C[C@@H]2C)cc1	inactive
C[C@H]1CN([C@@H](C)CO)C(=O)c2cc(NC(=O)Nc3cccc4ccccc34)ccc2O[C@H]1CN(C)C(=O)Nc1ccccc1	active
Cc1ccc(S(=O)(=O)Nc2ccc3c(c2)C(=O)N([C@@H](C)CO)C[C@H](C)[C@H](CN(C)C(=O)C2CCCCC2)OCCCC[C@@H](C)O3)cc1	inactive
NS(=O)(=O)c1ccc(C(=O)O)cc1 [listing 2 of 2 here]	inactive
Nc1nc(=S)c2ncn([C@@H]3O[C@H](CO)[C@@H](O)[C@H]3O)c2[nH]1	active
C[C@@H]1CCCCO[C@@H](CN(C)S(=O)(=O)c2ccc(Cl)cc2)[C@H](C)CN([C@@H](C)CO)C(=O)c2cc(NC(=O)c3ccncc3)ccc2O1	inactive
COc1ccc(NC(=O)N(C)C[C@H]2OCCCC[C@H](C)Oc3ccc(NS(=O)(=O)c4cccs4)cc3C(=O)N([C@H](C)CO)C[C@@H]2C)cc1	inactive
C[C@@H]1CCCCO[C@H](CN(C)Cc2ccc(C(F)(F)F)cc2)[C@@H](C)CN([C@H](C)CO)C(=O)c2cc(NS(=O)(=O)c3ccccc3)ccc2O1	inactive
C[C@H]1CN([C@@H](C)CO)C(=O)c2cc(NC(=O)Nc3ccc(C(F)(F)F)cc3)ccc2O[C@H]1CN(C)Cc1ccncc1	inactive
C[C@H]1CCCCO[C@H](CN(C)C(=O)Nc2ccc(F)cc2)[C@@H](C)CN([C@@H](C)CO)C(=O)c2cc(NS(=O)(=O)c3ccc(Cl)cc3)ccc2O1	active
COc1ccc(COCC23Oc4ccccc4[C@H]([C@H]2COC(=O)c2ccccc2)n2c(c4ccccc4c(-c4ccccc4)c2=O)N3C)cc1	active
C[C@@H]1CN([C@H](C)CO)C(=O)Cc2cc(NC(=O)Nc3ccc(C(F)(F)F)cc3)ccc2O[C@H]1CN(C)S(C)(=O)=O	inactive
COc1ccc(C#Cc2ccc3c(c2)[C@]2(C(=O)N3)[C@H](C(=O)N3CCCCCCC3)[C@H]3C(=O)O[C@H](c4ccccc4)[C@H](c4ccccc4)N3[C@@H]2c2ccc(O)cc2)cc1	active
C[C@@H]1CN([C@H](C)CO)C(=O)c2cc(NS(=O)(=O)c3ccc(F)cc3)ccc2O[C@@H]1CN(C)Cc1ccc(Cl)c(Cl)c1	inactive
CC(C)NC(=O)N(C)C[C@H]1OCCCC[C@@H](C)Oc2ccc(NC(=O)Nc3ccc(F)cc3)cc2C(=O)N([C@@H](C)CO)C[C@H]1C	inactive
Cc1ccc(S(=O)(=O)N2C[C@H](O)COC[C@@H]3O[C@H](CC(=O)NCc4ccc5c(c4)OCO5)CC[C@H]32)cc1	active
C[C@@H]1CN([C@H](C)CO)C(=O)c2cc(NC(=O)C3CCCCC3)ccc2O[C@@H](C)CCCCO[C@H]1CN(C)S(=O)(=O)c1ccc(F)cc1	inactive
C=CC[C@@H](CC(=O)N[C@@H](CO)Cc1ccccc1)C(=O)NCCOC(=O)[C@H](CC=C)CC(=O)OC(C)(C)C	inactive
CN(CC=Cc1ccccc1)Cc1cccc2ccccc12.Cl	inactive
C[C@H](CO)N1C[C@H](C)[C@@H](CN(C)Cc2ccc(Oc3ccccc3)cc2)Oc2ccc(NC(=O)Cc3cn(C)c4ccccc34)cc2C1=O	active
CC1(C)CC(NC(=O)c2ccc(Cl)c(S(=O)(=O)N(Cc3ccccc3)c3ccccc3)c2)CC(C)(C)N1	active
COc1ccc(S(=O)(=O)N(C)C[C@H]2Oc3ccc(NC(=O)Cn4cnnn4)cc3C(=O)N([C@@H](C)CO)C[C@H]2C)cc1	inactive
C[C@@H]1CN([C@@H](C)CO)C(=O)Cc2cc(NS(C)(=O)=O)ccc2O[C@@H]1CN(C)Cc1ccc(C(=O)O)cc1	inactive
CC12CCC3c4ccc(O)cc4CCC3C1CCC2=O (stereo not drawn)	inactive
O=C(C[C@@H]1CC[C@H]2[C@@H](COC[C@@H](O)CN2S(=O)(=O)c2ccccc2F)O1)N1CCC(Cc2ccccc2)CC1	inactive

SMILES	cytotoxicity call
COc1ccc(NC(=O)N2CCCCN3[C@H](COCCN(C)C)[C@H](c4ccc(C#Cc5ccccc5)cc4)[C@@H]3C2)cc1	active
C[C@@H]1CN([C@@H](C)CO)C(=O)c2cc(NC(=O)Nc3ccc4c(c3)OCO4)ccc2O[C@@H]1CN(C)S(C)(=O)=O	inactive
Cc1ccc(S(=O)(=O)N(C)C[C@@H]2OCCCC[C@@H](C)Oc3ccc(NS(=O)(=O)c4ccc(Cl)cc4)cc3C(=O)N([C@H](C)CO)C[C@@H]2C)cc1	inactive
CCc1ccc(-c2cc3c(=O)n(CC(=O)NCCN4CCOCC4)nc(C)n3n2)cc1	inactive
C[C@H](CO)N1C[C@H](C)[C@@H](CN(C)C(=O)Cc2cccnc2)Oc2cc(C#CC3(O)CCCC3)ccc2S1(=O)=O	inactive
C[C@H](CO)N1C[C@H](C)[C@H](CN(C)C(=O)Nc2ccc(C(F)(F)F)cc2)Oc2ccc(NC(=O)Nc3ccc(C(F)(F)F)cc3)cc2CC1=O	active
C[C@@H]1CCCCO[C@H](CN(C)CC2CCCCC2)[C@H](C)CN([C@H](C)CO)C(=O)c2cc(NS(=O)(=O)c3cccs3)ccc2O1	inactive
C[C@H]1CCCCO[C@H](CN(C)Cc2ccccc2)[C@@H](C)CN([C@@H](C)CO)C(=O)c2cc(NC(=O)Nc3ccccc3)ccc2O1	inactive
NNc1ccc2c(N)[nH]nc2c1	inactive
C[C@@H]1CN([C@H](C)CO)S(=O)(=O)c2ccc(C#CC(C)(C)O)cc2O[C@@H]1CN(C)Cc1ccncc1	inactive
C[C@@H]1CN([C@H](C)CO)C(=O)c2cc(NS(=O)(=O)c3ccc(Cl)cc3)ccc2O[C@@H](C)CCCCO[C@@H]1CN(C)C(=O)NC1CCCCC1	active
C[C@H](CO)N1C[C@H](C)[C@H](CN(C)C(=O)Nc2cccc3ccccc23)OCCCC[C@H](C)Oc2ccc(NC(=O)NC3CCCCC3)cc2C1=O	active
C[C@@H]1CN([C@H](C)CO)C(=O)Cc2cc(NS(=O)(=O)c3ccc(F)cc3)ccc2O[C@@H]1CN(C)Cc1ccc(Oc2ccccc2)cc1	active
NCc1cc2ccc(F)cc2[nH]c1=O	inactive
Cc1ccc(S(=O)(=O)Nc2ccc3c(c2)CC(=O)N([C@H](C)CO)C[C@H](C)[C@H](CN(C)Cc2ccc(-c4ccccc4)cc2)O3)cc1	active
FC(F)(F)Oc1ccccc1	inactive
Cc1cn(-c2cc(NC(=O)c3ccc(C)c(Nc4nccc(-c5cnccn5)n4)c3)cc(C(F)(F)F)c2)cn1	inactive
CCCCC[C@@H](C[C@@H](CC(=O)O)O[C@H]1O[C@@H](CO)[C@@H](O[C@H]2O[C@@H](CO)[C@@H](O)[C@@H](O)[C@@H]2O)[C@@H](O)[C@@H]1O)OC(=O)C[C@H](O)C[C@H](CCCCC)O[C@H]1O[C@@H](CO)[C@@H](O)[C@@H](O)[C@@H]1O	inactive
NS(=O)(=O)c1ccc(C(=O)O)cc1 [listing 1 of 2 here]	inactive
COc1ccc([Si](C)(C)[C@H]2[C@H](CCn3cc([C@H](O)c4ccccc4)nn3)O[C@@]3(C(=O)N(Cc4cccc(N5CCC5=O)c4)c4ccccc43)[C@@H]2C)cc1	inactive
C[C@@H]1CCCCO[C@H](CN(C)S(=O)(=O)c2ccc(F)cc2)[C@H](C)CN([C@@H](C)CO)C(=O)c2cc(NC(=O)Nc3ccc(C(F)(F)F)cc3)ccc2O1	active
COc1ccccc1CNC(=O)C[C@H]1C[C@@H]2c3cc(NC(=O)Nc4ccc(C(F)(F)F)cc4)ccc3O[C@@H]2[C@@H](CO)O1	inactive
C[C@H]1CN([C@@H](C)CO)C(=O)c2cc(NS(=O)(=O)c3ccc(F)cc3)ccc2O[C@H]1CN(C)C(=O)Nc1cccc2ccccc12	inactive
COc1ccccc1-c1ccc2c(c1)O[C@@H](CN(C)S(=O)(=O)c1ccccc1)[C@@H](C)CN([C@@H](C)CO)S2(=O)=O	inactive
COc1ccc(S(=O)(=O)N(C)C[C@@H]2OCCCC[C@@H](C)Oc3ccc(NS(=O)(=O)c4cn(C)cn4)cc3C(=O)N([C@@H](C)CO)C[C@H]2C)cc1	inactive
C[C@@H]1CN([C@@H](C)CO)C(=O)Cc2cc(NC(=O)Nc3ccc(C(F)(F)F)cc3)ccc2O[C@@H]1CN(C)C(=O)Nc1ccccc1	active

— the antibiotic and cytotoxicity screens of Wong et al. (2023)
